# From the supplement of paper PMC11741263, “Chemoproteomic Profiling of C. albicans for Characterization of Anti-fungal Kinase Inhibitors” (bioRxiv, 2025)
# What was measured:
# Experiment in all cases: MIB bead binding, log2 fold change vs DMSO (log2 ratio); higher = less competition (weaker engagement)
# ATG1 = molecular target: T1, ATG1 (UniProt Q5A649)
# T1 sequence (whole entry): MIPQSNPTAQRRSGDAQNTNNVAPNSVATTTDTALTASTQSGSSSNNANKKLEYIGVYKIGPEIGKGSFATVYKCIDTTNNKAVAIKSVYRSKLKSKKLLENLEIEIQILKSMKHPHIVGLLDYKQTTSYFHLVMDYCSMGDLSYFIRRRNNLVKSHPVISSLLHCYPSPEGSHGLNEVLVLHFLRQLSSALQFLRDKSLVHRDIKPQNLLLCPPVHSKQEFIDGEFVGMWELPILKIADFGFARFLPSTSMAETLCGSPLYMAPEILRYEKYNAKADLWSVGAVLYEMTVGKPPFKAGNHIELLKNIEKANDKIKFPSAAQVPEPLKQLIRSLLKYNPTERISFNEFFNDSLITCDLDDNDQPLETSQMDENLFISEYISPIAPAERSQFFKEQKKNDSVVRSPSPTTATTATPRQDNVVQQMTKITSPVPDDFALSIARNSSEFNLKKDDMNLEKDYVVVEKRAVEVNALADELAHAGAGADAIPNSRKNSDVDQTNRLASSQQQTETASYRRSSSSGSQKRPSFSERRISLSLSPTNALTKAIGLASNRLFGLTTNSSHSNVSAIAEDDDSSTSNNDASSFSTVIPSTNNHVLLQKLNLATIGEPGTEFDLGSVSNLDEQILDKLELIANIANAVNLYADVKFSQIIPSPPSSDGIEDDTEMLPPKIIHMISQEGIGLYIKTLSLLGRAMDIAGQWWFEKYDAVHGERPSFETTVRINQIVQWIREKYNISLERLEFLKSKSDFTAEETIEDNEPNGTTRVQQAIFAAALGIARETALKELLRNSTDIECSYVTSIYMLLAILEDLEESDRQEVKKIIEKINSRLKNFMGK
# PKC1 = molecular target: T2, PKC1 (UniProt P43057)
# T2 sequence (whole entry): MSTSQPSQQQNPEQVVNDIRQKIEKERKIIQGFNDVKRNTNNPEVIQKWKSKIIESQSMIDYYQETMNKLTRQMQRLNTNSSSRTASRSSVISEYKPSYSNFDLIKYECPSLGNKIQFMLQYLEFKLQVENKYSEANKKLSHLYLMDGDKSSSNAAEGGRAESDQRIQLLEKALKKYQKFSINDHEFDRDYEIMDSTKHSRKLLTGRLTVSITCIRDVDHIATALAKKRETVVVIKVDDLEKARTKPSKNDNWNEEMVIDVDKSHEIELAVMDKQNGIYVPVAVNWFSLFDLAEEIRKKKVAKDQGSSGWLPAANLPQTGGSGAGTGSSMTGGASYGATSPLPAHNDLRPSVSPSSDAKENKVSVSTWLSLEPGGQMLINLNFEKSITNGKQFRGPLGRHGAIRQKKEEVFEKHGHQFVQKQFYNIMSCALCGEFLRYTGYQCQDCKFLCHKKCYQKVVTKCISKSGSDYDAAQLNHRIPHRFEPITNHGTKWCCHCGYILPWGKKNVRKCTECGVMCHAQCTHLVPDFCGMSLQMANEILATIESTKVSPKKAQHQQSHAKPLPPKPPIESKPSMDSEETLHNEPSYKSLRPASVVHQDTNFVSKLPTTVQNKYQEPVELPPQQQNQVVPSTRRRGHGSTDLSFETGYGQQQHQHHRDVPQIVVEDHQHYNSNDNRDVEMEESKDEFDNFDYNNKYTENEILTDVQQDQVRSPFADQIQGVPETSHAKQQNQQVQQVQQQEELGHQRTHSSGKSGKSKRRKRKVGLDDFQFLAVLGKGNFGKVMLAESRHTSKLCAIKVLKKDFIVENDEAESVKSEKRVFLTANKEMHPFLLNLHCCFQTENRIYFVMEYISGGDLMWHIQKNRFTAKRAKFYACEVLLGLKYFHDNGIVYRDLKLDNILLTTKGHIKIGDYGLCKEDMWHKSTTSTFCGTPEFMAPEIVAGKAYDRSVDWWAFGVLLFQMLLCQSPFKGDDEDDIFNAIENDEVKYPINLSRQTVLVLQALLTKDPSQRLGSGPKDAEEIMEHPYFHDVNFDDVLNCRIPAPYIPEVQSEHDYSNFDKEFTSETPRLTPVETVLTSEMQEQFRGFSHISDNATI
# PKH2 = molecular target: T3, PKH2 (UniProt Q5A3P6)
# T3 sequence (whole entry): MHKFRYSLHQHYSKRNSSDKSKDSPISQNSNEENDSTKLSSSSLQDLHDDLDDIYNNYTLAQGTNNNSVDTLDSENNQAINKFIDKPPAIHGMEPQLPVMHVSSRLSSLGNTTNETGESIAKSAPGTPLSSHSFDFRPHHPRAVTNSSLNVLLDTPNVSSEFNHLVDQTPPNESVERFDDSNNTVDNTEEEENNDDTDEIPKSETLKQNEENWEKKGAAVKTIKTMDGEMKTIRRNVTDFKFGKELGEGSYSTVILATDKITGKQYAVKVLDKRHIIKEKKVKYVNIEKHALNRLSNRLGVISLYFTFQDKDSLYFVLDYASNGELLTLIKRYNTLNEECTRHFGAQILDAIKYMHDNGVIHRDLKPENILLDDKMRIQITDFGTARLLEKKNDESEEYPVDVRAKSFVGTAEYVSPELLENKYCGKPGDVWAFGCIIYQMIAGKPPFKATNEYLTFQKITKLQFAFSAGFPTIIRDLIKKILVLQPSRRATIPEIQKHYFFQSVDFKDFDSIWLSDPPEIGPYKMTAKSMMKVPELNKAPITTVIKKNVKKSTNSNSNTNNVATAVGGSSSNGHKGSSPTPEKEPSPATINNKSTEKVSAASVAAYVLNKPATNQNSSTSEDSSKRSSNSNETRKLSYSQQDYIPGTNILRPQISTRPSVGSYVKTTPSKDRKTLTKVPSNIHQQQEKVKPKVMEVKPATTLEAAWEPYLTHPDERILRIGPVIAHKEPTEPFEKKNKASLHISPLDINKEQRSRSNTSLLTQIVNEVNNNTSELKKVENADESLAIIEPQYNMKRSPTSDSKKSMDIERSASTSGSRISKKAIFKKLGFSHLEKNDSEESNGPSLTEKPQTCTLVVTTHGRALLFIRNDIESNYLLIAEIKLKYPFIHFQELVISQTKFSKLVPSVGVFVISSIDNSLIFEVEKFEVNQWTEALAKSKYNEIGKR
structure (smiles),measurement,setting,value
Cc1[nH]nc2ccc(-c3cc(OC[C@@H](N)Cc4ccccc4)cnc3-c3ccoc3)cc12,MIB bead binding (log2),ATG1; 0.1 µM,-0.123
same,MIB bead binding (log2),ATG1; 1 µM,-0.147
same,MIB bead binding (log2),ATG1; 10 µM,-0.524
same,MIB bead binding (log2),PKC1; 0.1 µM,-0.235
same,MIB bead binding (log2),PKC1; 1 µM,0.00546
same,MIB bead binding (log2),PKC1; 10 µM,-0.233
same,MIB bead binding (log2),PKH2; 0.1 µM,-0.165
same,MIB bead binding (log2),PKH2; 1 µM,-0.0865
same,MIB bead binding (log2),PKH2; 10 µM,-0.756
